Data published in publication PMC7862700, “An all-to-all approach to the identification of sequence-specific readers for epigenetic DNA modifications on cytosine”.

Key:
Assay in all cases: DAPPL (digital affinity profiling via proximity ligation, sequencing); 10 mM Tris-HCl pH 7.5, 50 mM NaCl, 1 mM DTT, 4% glycerol, room temperature, 30 min; GST-TFs on glutathione beads, 16-mer random dsDNA library, 0.1% formaldehyde crosslink after washing; high values mean tight binding
Settings in all cases: protein: recombinant; tags: N-terminal GST; dsDNA, one strand shown
[1] = target: T1, GABPA (Homo sapiens, UniProt Q06546 1-454)
T1 sequence: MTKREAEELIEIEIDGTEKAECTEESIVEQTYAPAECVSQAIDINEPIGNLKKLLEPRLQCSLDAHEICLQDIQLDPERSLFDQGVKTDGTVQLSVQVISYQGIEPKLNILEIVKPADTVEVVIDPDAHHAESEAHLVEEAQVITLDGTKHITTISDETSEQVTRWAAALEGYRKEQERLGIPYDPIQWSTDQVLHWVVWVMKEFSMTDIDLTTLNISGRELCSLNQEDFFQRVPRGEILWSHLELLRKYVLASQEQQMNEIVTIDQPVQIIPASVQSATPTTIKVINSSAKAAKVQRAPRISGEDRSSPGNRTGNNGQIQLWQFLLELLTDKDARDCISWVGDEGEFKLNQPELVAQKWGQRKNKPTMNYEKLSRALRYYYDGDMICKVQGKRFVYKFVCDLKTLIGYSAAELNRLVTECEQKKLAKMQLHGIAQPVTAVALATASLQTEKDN
Procedure, shortened: (§1)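 A tag-only sample was pooled with DNA-barcoded human transcription factors that had been expressed in yeast as GST fusions and captured on glutathione beads. The pools were incubated for 30 min at room temperature with 200 nmole of a random double-stranded 16-mer DNA library in Tris/NaCl/DTT/glycerol buffer, then washed, crosslinked with 0.1% formaldehyde, proximity-ligated (BsaI/T4 ligase, 1 h, 37 °C), PCR-amplified and sequenced on an Illumina NextSeq500. Binding signal is each hexamer's read frequency for a factor divided by its frequency for the tag-only sample.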

[2] = target: ELF1 (Homo sapiens, UniProt P32519 1-619)
ELF1, sequence (P32519 whole entry): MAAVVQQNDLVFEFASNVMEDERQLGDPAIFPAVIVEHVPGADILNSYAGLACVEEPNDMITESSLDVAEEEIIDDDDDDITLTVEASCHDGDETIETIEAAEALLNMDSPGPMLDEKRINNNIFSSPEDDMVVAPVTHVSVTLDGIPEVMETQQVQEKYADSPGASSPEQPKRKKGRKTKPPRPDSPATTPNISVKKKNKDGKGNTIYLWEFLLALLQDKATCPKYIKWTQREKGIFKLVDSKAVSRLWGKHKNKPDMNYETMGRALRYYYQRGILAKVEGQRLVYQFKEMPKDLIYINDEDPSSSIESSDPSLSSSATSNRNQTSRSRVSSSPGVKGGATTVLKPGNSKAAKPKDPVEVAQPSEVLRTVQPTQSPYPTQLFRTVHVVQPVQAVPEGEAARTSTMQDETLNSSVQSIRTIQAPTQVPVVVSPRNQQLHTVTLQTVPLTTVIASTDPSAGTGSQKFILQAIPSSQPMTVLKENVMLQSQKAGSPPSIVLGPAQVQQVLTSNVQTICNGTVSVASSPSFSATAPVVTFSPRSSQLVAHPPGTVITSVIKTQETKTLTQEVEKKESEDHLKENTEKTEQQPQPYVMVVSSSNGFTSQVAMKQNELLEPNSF
Procedure, shortened: as §1

[3] = target: T2, EHF (Homo sapiens, UniProt Q9NZC4 1-300)
T2 sequence: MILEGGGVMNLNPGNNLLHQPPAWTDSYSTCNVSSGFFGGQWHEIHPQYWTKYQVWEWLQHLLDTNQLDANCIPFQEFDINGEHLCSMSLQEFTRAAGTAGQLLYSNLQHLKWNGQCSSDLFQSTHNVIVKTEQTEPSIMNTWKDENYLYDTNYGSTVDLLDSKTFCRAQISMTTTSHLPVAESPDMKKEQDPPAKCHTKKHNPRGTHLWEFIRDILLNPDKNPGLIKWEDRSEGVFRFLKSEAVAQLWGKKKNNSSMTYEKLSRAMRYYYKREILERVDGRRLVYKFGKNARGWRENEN
Procedure, shortened: as §1

[4] = target: T3, FEV (Homo sapiens, UniProt Q99581 1-238)
T3 sequence: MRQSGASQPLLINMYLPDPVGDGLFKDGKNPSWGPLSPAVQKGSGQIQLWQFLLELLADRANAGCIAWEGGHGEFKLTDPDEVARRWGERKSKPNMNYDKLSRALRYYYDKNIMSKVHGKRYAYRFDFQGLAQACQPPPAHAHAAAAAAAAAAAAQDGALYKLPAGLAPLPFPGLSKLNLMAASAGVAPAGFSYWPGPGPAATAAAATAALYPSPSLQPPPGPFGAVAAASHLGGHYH
Procedure, shortened: as §1

[5] = target: ETV5 (Homo sapiens, UniProt P41161 1-510)
ETV5, sequence (P41161 whole entry): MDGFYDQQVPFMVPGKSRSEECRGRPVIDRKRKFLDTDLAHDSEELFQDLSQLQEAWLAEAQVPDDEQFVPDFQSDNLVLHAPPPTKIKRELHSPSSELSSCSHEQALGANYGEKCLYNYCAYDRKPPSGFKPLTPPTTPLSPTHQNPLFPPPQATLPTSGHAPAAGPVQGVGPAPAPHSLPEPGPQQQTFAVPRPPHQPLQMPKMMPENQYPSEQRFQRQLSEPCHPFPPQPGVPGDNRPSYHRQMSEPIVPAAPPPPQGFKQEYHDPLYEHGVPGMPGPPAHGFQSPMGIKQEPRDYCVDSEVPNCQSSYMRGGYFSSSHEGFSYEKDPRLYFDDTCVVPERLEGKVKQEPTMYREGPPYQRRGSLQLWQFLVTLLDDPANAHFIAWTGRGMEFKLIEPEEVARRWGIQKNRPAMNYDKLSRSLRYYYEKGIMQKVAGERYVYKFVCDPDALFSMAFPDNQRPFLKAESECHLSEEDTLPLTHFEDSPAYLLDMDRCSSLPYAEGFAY
Procedure, shortened: as §1

[6] = target: T4, ELK4 (Homo sapiens, UniProt P28324-2 1-405)
T4 sequence: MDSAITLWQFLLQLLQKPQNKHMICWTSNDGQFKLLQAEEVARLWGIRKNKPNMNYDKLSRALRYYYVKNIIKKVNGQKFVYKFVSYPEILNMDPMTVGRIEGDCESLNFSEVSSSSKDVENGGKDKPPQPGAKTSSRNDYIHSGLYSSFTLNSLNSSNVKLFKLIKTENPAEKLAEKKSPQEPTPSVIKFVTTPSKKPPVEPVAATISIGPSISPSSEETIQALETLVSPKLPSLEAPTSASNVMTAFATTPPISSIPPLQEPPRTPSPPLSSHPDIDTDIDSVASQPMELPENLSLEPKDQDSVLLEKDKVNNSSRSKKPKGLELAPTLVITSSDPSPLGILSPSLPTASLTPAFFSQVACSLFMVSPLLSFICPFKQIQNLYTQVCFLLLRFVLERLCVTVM
Procedure, shortened: as §1

[7] = target: ETV1 (Homo sapiens, UniProt P50549 1-477)
ETV1, sequence (P50549 whole entry): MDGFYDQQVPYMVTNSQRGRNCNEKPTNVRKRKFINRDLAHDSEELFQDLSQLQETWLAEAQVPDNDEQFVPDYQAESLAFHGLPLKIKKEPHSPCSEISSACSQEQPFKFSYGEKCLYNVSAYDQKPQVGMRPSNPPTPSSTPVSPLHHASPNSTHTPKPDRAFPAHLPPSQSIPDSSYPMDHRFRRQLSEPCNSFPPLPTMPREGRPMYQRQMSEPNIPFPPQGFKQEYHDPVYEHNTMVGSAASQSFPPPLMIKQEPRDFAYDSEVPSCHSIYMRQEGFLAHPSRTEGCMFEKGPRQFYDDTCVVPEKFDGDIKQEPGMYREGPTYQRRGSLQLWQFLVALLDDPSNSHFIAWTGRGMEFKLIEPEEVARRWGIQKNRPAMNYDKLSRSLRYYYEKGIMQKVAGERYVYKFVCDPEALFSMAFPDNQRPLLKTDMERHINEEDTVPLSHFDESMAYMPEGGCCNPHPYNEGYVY
Procedure, shortened: as §1

[8] = target: T5, SPDEF (Homo sapiens, UniProt O95238 1-335)
T5 sequence: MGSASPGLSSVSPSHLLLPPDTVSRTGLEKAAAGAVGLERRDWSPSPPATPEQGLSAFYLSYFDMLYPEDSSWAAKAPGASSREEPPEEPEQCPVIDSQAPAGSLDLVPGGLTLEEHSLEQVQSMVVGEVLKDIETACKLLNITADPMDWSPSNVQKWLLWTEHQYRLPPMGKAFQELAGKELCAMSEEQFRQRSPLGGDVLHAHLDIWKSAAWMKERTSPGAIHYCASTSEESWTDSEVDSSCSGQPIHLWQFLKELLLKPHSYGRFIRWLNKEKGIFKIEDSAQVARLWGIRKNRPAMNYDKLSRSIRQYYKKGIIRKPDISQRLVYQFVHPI
Procedure, shortened: as §1

[9] = target: T6, ETV7 (Homo sapiens, UniProt Q9Y603 1-341)
T6 sequence: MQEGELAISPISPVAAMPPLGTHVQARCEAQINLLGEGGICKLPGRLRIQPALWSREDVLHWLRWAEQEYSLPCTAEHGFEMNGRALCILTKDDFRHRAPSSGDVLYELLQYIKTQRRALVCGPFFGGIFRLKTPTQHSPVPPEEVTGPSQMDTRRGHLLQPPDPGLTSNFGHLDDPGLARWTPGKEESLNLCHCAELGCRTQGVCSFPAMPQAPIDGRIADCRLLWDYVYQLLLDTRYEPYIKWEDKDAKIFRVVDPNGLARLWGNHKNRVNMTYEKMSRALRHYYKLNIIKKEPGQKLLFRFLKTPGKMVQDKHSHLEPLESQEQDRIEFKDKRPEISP
Procedure, shortened: as §1

[10] = target: ETV6 (Homo sapiens, UniProt P41212 1-452)
ETV6, sequence (P41212 whole entry): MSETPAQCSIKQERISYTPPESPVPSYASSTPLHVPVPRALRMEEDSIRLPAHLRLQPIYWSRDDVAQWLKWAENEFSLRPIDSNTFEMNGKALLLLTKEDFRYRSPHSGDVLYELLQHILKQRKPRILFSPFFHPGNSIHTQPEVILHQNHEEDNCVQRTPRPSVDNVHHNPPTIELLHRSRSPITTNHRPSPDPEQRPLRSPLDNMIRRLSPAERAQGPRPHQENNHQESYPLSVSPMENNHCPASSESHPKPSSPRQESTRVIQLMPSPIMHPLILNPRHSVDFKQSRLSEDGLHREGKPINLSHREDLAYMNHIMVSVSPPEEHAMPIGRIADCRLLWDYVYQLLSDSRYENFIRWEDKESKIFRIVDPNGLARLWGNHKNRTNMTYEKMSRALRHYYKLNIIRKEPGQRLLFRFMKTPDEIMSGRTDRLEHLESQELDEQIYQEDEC
Procedure, shortened: as §1

**Q.** For GGCTAA, which binding signal [1] is on record?
**A.** 1.01 fold enrichment (6-mer frequency, TF over GST control)

**Q.** What about the binding signal [2] of the same sequence?
**A.** 1.04 fold enrichment (6-mer frequency, TF over GST control)

**Q.** What about the binding signal [3] of the same sequence?
**A.** 1.01 fold enrichment (6-mer frequency, TF over GST control)

**Q.** And the binding signal [4]?
**A.** 1.01 fold enrichment (6-mer frequency, TF over GST control)

**Q.** What about the binding signal [5] of the same sequence?
**A.** 1.01 fold enrichment (6-mer frequency, TF over GST control)

**Q.** And the binding signal [6]?
**A.** 1.04 fold enrichment (6-mer frequency, TF over GST control)

**Q.** And the binding signal [7]?
**A.** 1.03 fold enrichment (6-mer frequency, TF over GST control)

**Q.** What about the binding signal [8] of the same sequence?
**A.** 1 fold enrichment (6-mer frequency, TF over GST control)

**Q.** What about the binding signal [9] of the same sequence?
**A.** 1 fold enrichment (6-mer frequency, TF over GST control)

**Q.** And the binding signal [10]?
**A.** 1.04 fold enrichment (6-mer frequency, TF over GST control)
